Assay results published in PubChem BioAssay (NCATS).
Inconclusive results are not listed. The source made the active and inactive calls. Calls follow the shape of the dose curve; as a rule, active = well fitted curve in the direction sought with a large enough effect; inconclusive = small, poorly fitted or top-dose-only effect, or another doubt; inactive = no such curve, though single readings can be large; an effect the other way counts as inactive or inconclusive. Non-standard residues stand in square brackets, D forms with d. Residues, ends and D or L forms follow the SMILES beside them. *: point of attachment. Sta = CC(C)C[C@H](N)[C@@H](O)CC(=O)O; Isovaleryl = CC(C)CC(=O)*

What was measured:
[1] = qHTS to identify inhibitors of the type 1 interferon - major histocompatibility complex class I in skeletal muscle: primary screen against the NCATS LOPAC collection (AID 1347405);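 also: lytic HiBiT luminescence reporting HLA-B protein level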
Procedure, shortened: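 Immortalized human C25cl48 myoblasts with HiBiT knocked into endogenous HLA-B*08:01 were stimulated with 4.0 ng/ml IFN-beta and given compounds in a 7-point, 1:4.3 titration from 46 uM final; after 24 hrs, lytic HiBiT luminescence was read.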

[2] = qHTS for inhibitors of adenylyl cyclases using a fission yeast platform: a pilot screen against the NCATS LOPAC library (AID 1347410)
Procedure, shortened: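 Fission yeast qHTS: CHP2027 cells (AC9-GNAS-PDE4D2, fbp1-GFP), 5x10^6 cells/mL working density, EMM + His/Lys/Ura; LOPAC at up to 57 µM final; 18 h dark, 30C; GFP by laser cytometry. DPI positive control, DMSO vehicle.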

[3] = Validation qHTS assay for inhibitors of Activation Induced Cytidine Deaminase (AID): UDG Counterscreen signal (AID 1347427)
Procedure, shortened: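 Counterscreen read of UDG activity (2 U/mL, 4/3x) in the FRET deamination format with AID (1 uM, 4/3x), DJC20/DJC23 substrates (250 nM, 4x), 4 h at room temperature. NaOH stop, fluorescence at 560 ex/665 em.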

[4] = biological target: Single-stranded DNA cytosine deaminase (Homo sapiens) (UniProt Q9GZX7); assay: Validation qHTS assay for inhibitors of Activation Induced Cytidine Deaminase (AID): AID signal (AID 1347429)
Single-stranded DNA cytosine deaminase (Homo sapiens), sequence (Q9GZX7 whole entry, looked up): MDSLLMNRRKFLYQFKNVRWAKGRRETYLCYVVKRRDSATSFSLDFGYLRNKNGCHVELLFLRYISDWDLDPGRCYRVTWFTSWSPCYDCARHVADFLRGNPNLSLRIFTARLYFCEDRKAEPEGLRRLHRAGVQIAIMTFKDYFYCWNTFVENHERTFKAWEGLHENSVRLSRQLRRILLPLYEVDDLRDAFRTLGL
Procedure, shortened: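 AID and UDG were combined and compounds added at final up to 114 uM, then DJC20/DJC23 FRET substrate was added for 4 hr at room temperature. NaOH was then added for 30 min before fluorescence was read at 540/590 nm.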

[5] = Primary qHTS for inhibitors of La Crosse Virus (LACV) - induced cell death in SH-SY5Y cells (AID 1508616);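 also: top concentration of the series differs between compounds; higher means more rescue of cells from virus-induced death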
Procedure, shortened: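 Luminescent ATP readout (ATPLite 1step, 5 min room temperature) measured rescue from LACV-induced death after 6 days of infection at 0.01 MOI; normalized to infected DMSO wells and uninfected DMSO wells.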

[6] = biological target: Calcium and integrin-binding protein 1 (Homo sapiens) (UniProt Q99828); assay: Primary qHTS for Identification of Calcium Integrin Binding Protein 1 (CIB1) Competitor (AID 1508620);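 also: GST tagged CIB1 binding a fluorescein labelled alphaIIb integrin peptide tracer; top concentration of the series differs between compounds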
Calcium and integrin-binding protein 1 (Homo sapiens), sequence (Q99828 whole entry, looked up): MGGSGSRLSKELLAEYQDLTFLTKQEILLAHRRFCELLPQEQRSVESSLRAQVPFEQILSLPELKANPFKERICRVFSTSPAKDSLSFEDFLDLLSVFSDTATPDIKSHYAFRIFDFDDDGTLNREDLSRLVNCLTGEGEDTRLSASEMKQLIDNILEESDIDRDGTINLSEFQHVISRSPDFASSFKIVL
Procedure, shortened: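 Fluorescence polarization competition: CIB1-GST (1 uM final) preincubated with compound 15 min at room temperature, then FITC-labeled alphaIIb peptide (100 nM final) added for another 15 min. Polarization read at Ex 480/Em 540.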

[7] = Vero cells viability qHTS for Zika virus inhibitors (AID 1347167)
Procedure, shortened: (§1)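 Counter-screen for cytotoxicity of hits from NS2B-NS3 protease qHTS. Overnight-attached cells (2.5 x 10^5 cells/mL, DMEM/4% FBS) were dosed in titration, incubated 24 to 48 hours, then assayed by CellTiter Glo.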

[8] = HepG2 cells viability qHTS for Zika virus inhibitors (AID 1347168)
Procedure, shortened: as §1

[9] = qHTS to identify inhibitors of the type 1 interferon - major histocompatibility complex class I in skeletal muscle: primary screen against the NCATS Pharmaceutical Collection (AID 1347407);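 also: luminescence of HiBiT knocked into endogenous HLA-B as interferon-induced MHC class I level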
Procedure, shortened: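 Luminescence from HiBiT-tagged endogenous HLA-B*08:01 served as the read-out of IFN-beta-induced MHC class I in CRISPR-engineered C25cl48 myoblasts. Cells received 4 ng/ml IFN-beta plus compound (high final 46 uM, […]) for 24 h.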

[10] = qHTS to identify inhibitors of the type 1 interferon - major histocompatibility complex class I in skeletal muscle: primary screen against the NCATS Mechanism Interrogation Plate v5.0 (MIPE) Libary (AID 1347411); also: nearly all actives have a fitted effect of over 65% in size
Procedure, shortened: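 Immortalized human C25cl48 myoblasts with HiBit knocked into endogenous HLA-B*08:01 were stimulated with 4.0 ng/ml IFN-beta and exposed to compounds (11-point 1:3 titration, top 46 uM final) for 24 hrs at 37 C; HiBiT lytic luminescence measured.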

[11] = biological target: Protein phosphatase 1D (Homo sapiens) (UniProt O15297); assay: RapidFire Mass Spectrometry qHTS Assay for Modulators of WT P53-Induced Phosphatase 1 (WIP1) (AID 1347424);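 also: amount of dephosphorylated VEPPL-S-QETFS peptide product formed by WIP1; series mostly up to about 63 µM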
Protein phosphatase 1D (Homo sapiens), sequence (O15297 whole entry, looked up): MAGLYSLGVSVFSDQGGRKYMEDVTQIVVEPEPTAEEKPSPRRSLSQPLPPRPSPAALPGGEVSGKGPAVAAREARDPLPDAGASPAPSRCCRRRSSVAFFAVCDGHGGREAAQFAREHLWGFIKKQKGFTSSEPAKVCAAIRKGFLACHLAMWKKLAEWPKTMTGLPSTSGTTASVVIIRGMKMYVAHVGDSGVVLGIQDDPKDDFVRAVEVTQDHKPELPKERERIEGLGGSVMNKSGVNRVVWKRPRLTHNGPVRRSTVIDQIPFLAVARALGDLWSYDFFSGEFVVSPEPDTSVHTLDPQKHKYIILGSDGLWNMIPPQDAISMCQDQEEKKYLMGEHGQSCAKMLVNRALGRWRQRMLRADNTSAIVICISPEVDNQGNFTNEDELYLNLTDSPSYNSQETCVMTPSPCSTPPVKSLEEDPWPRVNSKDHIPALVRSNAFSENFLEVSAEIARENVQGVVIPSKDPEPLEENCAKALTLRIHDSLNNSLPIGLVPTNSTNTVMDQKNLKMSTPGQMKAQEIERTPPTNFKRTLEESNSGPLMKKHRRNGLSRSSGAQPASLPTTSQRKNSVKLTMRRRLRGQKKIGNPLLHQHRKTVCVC
Procedure, shortened: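 WIP1 (10 nM final) was preincubated 1 h at room temperature with compounds in Tris-HCl pH 7.5, 30 mM MgCl2, TCEP, EGTA, BSA; 2 uM VEPPL-pS-QETFS phosphopeptide was added for 5 min, quenched with formic acid, and dephosphorylated product quantified by RapidFire MS.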

[12] = biological target: Protein phosphatase 1D (Homo sapiens) (UniProt O15297); assay: Rhodamine-PBP qHTS Assay for Modulators of WT P53-Induced Phosphatase 1 (WIP1) (AID 1347425)
Procedure, shortened: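 The read-out is the change in Rhodamine-PBP fluorescence (f1 - f0, ex 525/em 598 nm) as Pi is released, read each minute for 11 min. Final reaction: 5 nM WIP1, 10 uM phosphopeptide VEPPL-pS-QETFS, 10 uM Rh-PBP, 50 mM Tris-HCl pH 7.5, 30 mM MgCl2. Compound was preincubated with enzyme for 1 hour at room temperature.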

[13] = Counterscreen qHTS for small molecule stabilizers of the endoplasmic reticulum resident proteome: GLuc-NoTag assay (AID 1508627);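 also: SH-SY5Y cells given compound then 100 nM thapsigargin to empty ER calcium; series mostly up to about 76 µM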
Procedure, shortened: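 SH-SY5Y cells stably expressing constitutively secreted GLuc (no SERCaMP tag) were pre-incubated 5 h, treated with compound for 19 h, then 100 nM thapsigargin for 4 h at 37C; medium GLuc read by coelenterazine luminescence.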

[14] = Confirmatory qHTS for small molecule stabilizers of the endoplasmic reticulum resident proteome: Secreted ER Calcium Modulated Protein (SERCaMP) assay (AID 1508628); also: nearly all actives have a fitted effect of over 40% in size; also: potency is read from the fitted curve at half-maximal effect
Procedure, shortened: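 We seeded SH-SY5Y-GLuc-SERCaMP cells, added compounds (three concentrations in the primary run, eleven up to 76.6 uM in confirmation), incubated 16 h, depleted ER calcium with thapsigargin, and read luciferase 4 h later.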

Measured: Potency

O=c1ccc2ccc(O)c(O)c2o1
inactive: [1] | [2] | [3] | [4] | [5] | [6]

S=c1nc[nH]c2nc[nH]c12
inactive: [7] | [8] | [9] | [10] | [11] | [12] | [5] | [6]

Nc1ccc(S(N)(=O)=O)cc1
inactive: [9] | [10] | [11] | [5] | [6]

Cc1c(C(=O)NN2CCCCC2)nn(-c2ccc(Cl)cc2Cl)c1-c1ccc(Cl)cc1
inactive: [9] | [11] | [12] | [5] | [6]

CCC[C@@H]1C[C@@H](C(=O)N[C@@H]([C@H]2O[C@H](SC)[C@H](O)[C@@H](O)[C@H]2O)[C@@H](C)O)N(C)C1
inactive: [9] | [11] | [5] | [6]

C=CCc1cc(OC)c(O)c(C(=O)NCCO)c1
inactive: [9] | [11] | [12] | [5] | [6]

CCN(CC)CCOc1ccc(Cc2ccccc2)cc1
inactive: [9] | [10] | [11] | [5] | [6]

CCCCc1ccc2nc(NC(=O)OC)[nH]c2c1
inactive: [9] | [11] | [5] | [6]

Clc1ccc(C(Cn2ccnc2)OCc2ccc(Sc3ccccc3)cc2)c(Cl)c1 (stereo unspecified)
inactive: [9] | [11] | [12] | [5] | [6]

CC(C)[C@H](N)C(=O)OCCOCn1cnc2c(=O)[nH]c(N)nc21
inactive: [9] | [10] | [11] | [5] | [6]

CCCOc1ccc2nc(NC(=O)OC)[nH]c2c1
inactive: [9] | [11] | [5] | [6]

CCOC(=O)c1c(C)n(C)c2ccc(O)cc12
inactive: [9] | [10] | [11] | [5] | [6]

CCCCCCCCOc1ccccc1C(=O)Nc1ccc(C(=O)OCC[N+](C)(CC)CC)cc1
inactive: [9] | [11] | [12] | [5] | [6]

CC1=C(C(=O)O)N2C(=O)[C@@H](NC(=O)[C@H](N)C3=CCC=CC3)[C@H]2SC1
inactive: [9] | [11] | [12] | [5] | [6]

N=C(N=C(N)N)N1CCOCC1
inactive: [9] | [11] | [12] | [5] | [6]

Oc1ccc(OCc2ccccc2)cc1
inactive: [9] | [10] | [11] | [5] | [6]

CN(C)[C@@H](CCOc1cccc2ccccc12)c1ccccc1
inactive: [9] | [11] | [12] | [5] | [6]

COc1cc2nc(N3CCN(C(=O)C4CCCO4)CC3)nc(N)c2cc1OC (stereo unspecified)
inactive: [9] | [11] | [3] | [4] | [5] | [6]

Cn1c(NCCN(CCO)CCCc2ccc([N+](=O)[O-])cc2)cc(=O)n(C)c1=O
inactive: [9] | [10] | [11] | [5] | [6]

COC1=C(OC)C(=O)C(CCCCCCCCCCO)=C(C)C1=O
inactive: [9] | [10] | [11] | [5] | [6]

O=C1CCc2ccc(OCCCCN3CCN(c4cccc(Cl)c4Cl)CC3)cc2N1
inactive: [9] | [11] | [5] | [6]

Cc1nc2n(c(=O)c1CCN1CCC(c3noc4cc(F)ccc34)CC1)CCCC2
inactive: [9] | [11] | [12] | [5] | [6]

CC(C)c1ccc2oc3nc(N)c(C(=O)O)cc3c(=O)c2c1
inactive: [9] | [11] | [12] | [6]

CCCCC(CC)COC(=O)C(C#N)=C(c1ccccc1)c1ccccc1 (stereo unspecified)
inactive: [9] | [10] | [11] | [5] | [6]

Nc1ncn([C@H]2C[C@H](O)[C@@H](CO)O2)c(=O)n1
inactive: [9] | [10] | [11] | [6]

CC(C)CC(=O)N[C@H](C(=O)N[C@H](C(=O)N[C@@H](CC(C)C)[C@@H](O)CC(=O)N[C@@H](C)C(=O)N[C@@H](CC(C)C)[C@@H](O)CC(=O)O)C(C)C)C(C)C (Isovaleryl-VV[Sta]A[Sta]-OH)
inactive: [9] | [10] | [11] | [5] | [6]

O=C(NCC1CCCCN1)c1cc(OCC(F)(F)F)ccc1OCC(F)(F)F (stereo unspecified)
inactive: [9] | [10] | [11] | [5] | [6]

CN1CCC(=C2c3ccccc3CCc3sccc32)CC1
active: [14] 25.1 µM
inactive: [9] | [10] | [11] | [12] | [5] | [6] | [13]

CCCCN(CCCC)CCC(O)c1cc2c(Cl)cc(Cl)cc2c2cc(C(F)(F)F)ccc12 (stereo unspecified)
inactive: [9] | [10] | [11] | [12] | [6]

Nc1cccc2c1CN(C1CCC(=O)NC1=O)C2=O (stereo unspecified)
inactive: [9] | [11] | [12] | [5] | [6]

CC(S)C(=O)NCC(=O)O (stereo unspecified)
inactive: [9] | [10] | [11] | [12] | [5] | [6]

CCC(C)(Oc1ccc(C2(c3ccc(OC(C)(CC)C(=O)O)cc3)CCCCC2)cc1)C(=O)O (stereo unspecified)
inactive: [9] | [10] | [12] | [5] | [6]

Cc1ccc(C)c(OCCCC(C)(C)C(=O)O)c1
inactive: [9] | [10] | [11] | [5] | [6]

O=C(O)c1cc(=O)c2c(OCC(O)COc3cccc4oc(C(=O)O)cc(=O)c34)cccc2o1
inactive: [9] | [10] | [11] | [12] | [5] | [6] | [13] | [14]
